# Reference: PubChem BioAssay AID1030 (National Center for Advancing Translational Sciences (NCATS), 2008)
# Hit rate of the full screen: of about 220,000 compounds, about 16,000 (7.3%) were called active. About 25% were inconclusive and are not listed. Many of the other results were omitted from the sample, so actives are more common in it than they were. Unmarked numbers belong to inactive results. The call rests on the fitted dose curve; in most records, active means well fitted inhibition curve with a large enough effect (not every such curve was filed as active); inconclusive means small, poorly fitted or top-dose-only effect, or another doubt; inactive means no such curve, though single readings can be large or run the other way.
# Target: Aldehyde dehydrogenase 1A1 (Homo sapiens) (UniProt P00352)
# Sequence (P00352 whole entry, looked up): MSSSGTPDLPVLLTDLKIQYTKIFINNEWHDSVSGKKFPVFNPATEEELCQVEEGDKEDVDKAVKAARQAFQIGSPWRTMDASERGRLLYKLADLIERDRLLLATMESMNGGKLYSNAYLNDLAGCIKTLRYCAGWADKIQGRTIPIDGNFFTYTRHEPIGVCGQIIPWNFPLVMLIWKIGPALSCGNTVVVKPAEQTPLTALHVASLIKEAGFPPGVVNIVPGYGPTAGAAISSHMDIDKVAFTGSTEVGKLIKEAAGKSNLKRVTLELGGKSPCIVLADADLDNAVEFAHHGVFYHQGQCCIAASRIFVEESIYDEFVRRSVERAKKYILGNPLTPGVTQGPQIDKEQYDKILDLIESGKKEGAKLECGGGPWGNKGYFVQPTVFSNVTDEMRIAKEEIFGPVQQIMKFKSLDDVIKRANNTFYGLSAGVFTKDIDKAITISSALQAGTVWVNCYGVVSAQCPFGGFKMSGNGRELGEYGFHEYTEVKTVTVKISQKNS
# Assay: qHTS Assay for Inhibitors of Aldehyde Dehydrogenase 1 (ALDH1A1);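 on activity, negative = inhibition: plate controls were no enzyme wells and a reference inhibitor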
# Conditions: Purified ALDH1A1, NADH fluorescence, propionaldehyde substrate; series mostly up to 75.3 µM; activity, negative = inhibition: at the top concentration
# Potency means the concentration at half of the fitted maximal effect.
Structure (SMILES),"activity, negative = inhibition",Potency
Cc1c(C(=O)N/N=C/c2ccccc2)[nH]c2c([N+](=O)[O-])cccc12,8.46%,
C(=N/Nc1cc(N2CCOCC2)nc(N2CCOCC2)n1)/c1ccccc1,7.34%,
CN(C(=O)CSc1nnc(Nc2ccccc2)s1)C1CCS(=O)(=O)C1 (stereo unspecified),-0.527%,
COc1ccc(-n2c(SCC(=O)OC(C)C)nnc2-c2ccccn2)cc1,2.12%,
CN(C)NC(=O)c1csnc1-c1c(Cl)cccc1Cl,7.95%,
COc1ccc(C2C(C(C)=O)=C(O)C(=O)N2Cc2cccnc2)cc1 (stereo unspecified),1.23%,
COc1ccc(F)c(-c2nc(CN3CCC(c4ccccc4)CC3)c(C)o2)c1,-4.43%,
CC(CCO)Nc1nc2c([nH]1)c(=O)n(C)c(=O)n2C (stereo unspecified),8.27%,
O=C(CSc1nc2[nH]ncc2c(=O)n1-c1ccccc1)N1CCCc2ccccc21,-9.05%,
Cc1ccc(S(=O)(=O)CC(=O)Nc2c(C)n(C)n(-c3ccccc3)c2=O)cc1,-4.24%,
O=C(NNC(=S)NCCCN1CCOCC1)c1ccncc1,-4.66%,
COc1ccc(C=Nc2cccc3ncccc23)cc1,,17.8 µM (active)
CCOC(=O)C1=C(C)c2ccccc2OC1C(=O)OCC (stereo unspecified),-3.41%,
Cn1c(=O)cc(OCC(=O)N2CCN(c3ccccc3F)CC2)c2ccccc21,-15.9%,
CCOc1ccc(C(=O)Nc2cc(OC)ccc2OC)cc1,10.8%,
COC(=O)CCCC1=CC2=CC(=O)C(C)(OC(=O)c3cccs3)C(=O)C2=CN1CC1CC1 (stereo unspecified),-4.48% [at 13.5 µM],
CC(=O)Nc1ccc(Nc2nc3c(S(=O)(=O)c4ccc(C)c(C)c4)nnn3c3ccccc23)cc1,139%,
CC(=O)Oc1ccc(C)cc1N1C(=O)c2ccc(C(=O)O)cc2C1=O,2.51%,
O=C(N/N=C/c1cc2c(cc1Br)OCO2)C1COc2ccccc2O1 (stereo unspecified),,25.1 µM (active)

Structure (SMILES),"activity, negative = inhibition",Potency
O=C(COC(=O)c1cc(S(=O)(=O)N2CCCCC2)ccc1Cl)NCc1ccco1,0.76%,
CCOc1cccc(-c2nn3c(-c4ccccn4)nnc3s2)c1,3.69%,
CCOC(=O)c1[nH]c2c(c1-c1ccccc1)C(=O)CC(c1ccc(Cl)cc1)C2 (stereo unspecified),8.72%,
CCOc1ccc(NC(=O)Nc2cc(C)ccc2OC)cc1,-8.82%,
CCC1CCCCN1C(=O)CSc1nc(C)cc(C)n1 (stereo unspecified),-4.6%,
O=C(NNS(=O)(=O)c1ccc(Cl)cc1)C1CCN(Cc2ccccc2)CC1,,22.4 µM (active)
O=C(Nc1cccc([N+](=O)[O-])c1)Nc1ccc(Cl)cn1,11.7%,
COC(=O)[C@@H](NC(=O)NCc1cccc(OC)c1)C(C)C,,10 µM (active)
FC(F)(F)c1cc(-c2ccco2)nc(N2CCOCC2)n1,0.194%,
O=C(NCc1nnc(SCC(=O)N2CCC(Cc3ccccc3)CC2)o1)c1ccco1,,14.1 µM (active)
COc1ccc(N2CCN(c3ccc([N+](=O)[O-])cc3Cl)CC2)cc1,4.73%,
O=S(=O)(c1cccc(C(F)(F)F)c1)N1CCN(c2cnccn2)CC1,-3.48%,
Cc1cc([N+](=O)[O-])c(-c2ccc(/C=N/n3cnnc3)o2)cc1Cl,4.82%,
CCC1(C)Cc2c(sc3[nH]c(=S)n(Cc4ccccc4)c(=O)c23)CO1 (stereo unspecified),-4.85%,
Cc1ccc(N(NC(=O)C(C)(C)O)C(=O)c2ccccc2)cc1C,-4.71%,
O=C(NCc1ccncc1)C(=O)NCc1ccco1,-1.71%,
Cc1cccc(-n2c(Cc3cc(=O)[nH]c(=O)[nH]3)nnc2SCC(=O)Nc2cccc(C(F)(F)F)c2)c1,-2.03%,
Cn1c(SCC(=O)Nc2ccc(Br)cc2F)nnc1-c1ccco1,-4.47%,
CC(C)(C)C1CCC(C(=O)Nc2cccnc2)CC1 (stereo unspecified),-3.75%,

Structure (SMILES),"activity, negative = inhibition",Potency
CCc1ccc(NC(=O)N2CCN(c3ccccc3)CC2)cc1,2.14%,
Cc1ccc(OCc2n[nH]c(=S)n2-c2ccc(C)cc2)cc1,9.12%,
C#CCNc1nc(C(C)C)nc2c1nnn2Cc1ccccc1F,,11.2 µM (active)
C/C(=N/OC(=O)c1c(-c2c(F)cccc2Cl)noc1C)c1cnccn1,-4.17%,
CCOC(=O)C1CCN(C(=O)c2ccccc2N(C)S(=O)(=O)c2ccccc2)CC1,5.9%,
O=C(/C=C/c1cccs1)NCc1cccnc1,-3.64%,
COc1ccc(/C=N/NC(=O)Nc2ccc3nsnc3c2)c(OC)c1,13.8%,
O=C(COC(=O)CNC(=O)c1ccco1)Nc1ccc(F)cc1,5.83%,
O=c1[nH]oc(O)c1-c1ncc(C(F)(F)F)cc1Cl,9.67%,
Cc1ccc(/C=C(\C#N)C(=O)Nc2cccc3ncccc23)o1,,8.91 µM (active)
CCOc1ccc(N2C(=O)/C(=C/c3ccc(C)o3)N(C)C2=S)cc1,,7.94 µM (active)
COc1ccc(C)cc1NC(=O)Nc1ccccc1SC,-5.22%,
CC(C)C(=O)NCc1cc(-c2ccc(Cl)cc2)no1,14.5%,
O=C(c1ccc(F)cc1)n1cc(C(=S)N2CCOCC2)c2ccccc21,,31.6 µM (active)
O=C(Cc1c[nH]c2ccccc12)OCCOC(=O)Cc1c[nH]c2ccccc12,,17.8 µM (active)
O=c1c2ccccc2nc(CSc2nnnn2-c2ccccc2)n1-c1ccccc1,-17.7%,
CCOC(=O)/C(C#N)=C/c1ccc(N2CCN(Cc3ccccc3)CC2)cc1,-2.33%,
CCCCN(CC(=O)NC(C)(C)C)C(=O)C(=O)Nc1ccc2c(c1)OCCO2,-4.7%,
